Results published in PubChem BioAssay AID1224858 (National Center for Advancing Translational Sciences (NCATS), 2016).
Results filed as inconclusive are left out. Active and inactive are the calls of the source. The call rests on the fitted dose curve; in most records, active means well fitted inhibition curve with a large enough effect; inconclusive means small, poorly fitted or top-dose-only effect; inactive means no such curve, though single readings can be large or run the other way.

Experiment: Confirmation assay for measurement of the activity of small molecule inhibitors on Zika virus induced Caspase-3 activity in human astrocytes
Conditions: ZIKV-induced caspase-3/7 luminescence, 6 h; series mostly up to 46.1 µM
Procedure, shortened: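 Human astrocytes were pretreated 1 h with compound, then infected with ZIKV (2 FFU/cell) for 6 h at 37 C. Caspase-3/7 activity by Caspase-Glo luminescence; percent inhibition versus uninfected and infected wells.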

Row | Structure (SMILES) | Potency
1 | CC[C@@]1(O)C[C@H](O[C@H]2C[C@H](N(C)C)[C@H](O[C@H]3C[C@H](O)[C@H](O[C@H]4CCC(=O)[C@H](C)O4)[C@H](C)O3)[C@H](C)O2)c2c(cc3c(c2O)C(=O)c2c(O)cccc2C3=O)[C@@H]1C(=O)OC | inactive
2 | O=C1c2ccccc2-[n+]2ccc3c([nH]c4ccccc43)c21 | 7.74 µM (active)
3 | Nc1ccc2c(c1)CN1C(=O)c3ccccc3C1=N2 | 2.13 µM (active)
4 | Cc1ccc(C(=O)c2ccc(CC(=O)O)n2C)cc1 | inactive
5 | CCN(CC)c1ccc(C(=C2C=CC(=[N+](CC)CC)C=C2)c2cc(S(=O)(=O)O)ccc2S(=O)(=O)[O-])cc1 | 7.74 µM (active)
6 | Nc1ccc(O)c(C(=O)O)c1 | inactive
7 | COc1cc2nc(N3CCN(C(=O)C4CCCO4)CC3)nc(N)c2cc1OC (stereo not drawn) | 10.9 µM (active)
8 | O=C(O)c1cc([N+](=O)[O-])ccc1NCCCc1ccccc1 | 8.69 µM (active)
9 | COc1ccc(-c2coc3cc(O)ccc3c2=O)cc1 | 15.5 µM (active)
10 | NC(=O)c1cccc2[nH]c(-c3ccc([C@H]4CCCN4)cc3F)nc12 | 13.8 µM (active)
11 | CC=CC[C@@H](C)C(=O)[C@H]1C(=O)N[C@@H](C(C)C)C(=O)N(C)CC(=O)N(C)[C@@H](CC(C)C)C(=O)N[C@@H](C(C)C)C(=O)N(C)[C@@H](CC(C)C)C(=O)N[C@@H](C)C(=O)N[C@H](C)C(=O)N(C)[C@@H](CC(C)C)C(=O)N(C)[C@@H](CC(C)C)C(=O)N(C)[C@@H](C(C)C)C(=O)N1C | inactive
12 | C[C@H](NC(=O)C(=O)Nc1ccccc1C(C)(C)C)C(=O)N[C@@H](CC(=O)O)C(=O)COc1c(F)c(F)cc(F)c1F | 0.245 µM (active)
13 | CC(=O)Nc1ccc([C@H](C)C(=O)Nc2ncc(C(C)C)s2)cc1 | 10.9 µM (active)
14 | Nc1ncnc2c1ncn2[C@@H]1O[C@@H](CO)[C@H](O)[C@H]1O | inactive
15 | Nc1ccc(N=Nc2ccccc2)c(N)n1 | 15.5 µM (active)
16 | CN(C)CCCSc1ccccc1NC(=O)/C=C/c1ccccc1 | 13.8 µM (active)
17 | C[C@@H](O[C@H]1OCCN(Cc2n[nH]c(=O)[nH]2)[C@@H]1c1ccc(F)cc1)c1cc(C(F)(F)F)cc(C(F)(F)F)c1 | inactive
18 | N#C/C(=C\c1ccc(O)c(O)c1)C(=O)Nc1ccccc1 | 21.8 µM (active)
19 | O[C@@H](COc1cccc2ncccc12)CN1CCN(C2c3ccccc3[C@@H]3[C@H](c4ccccc42)C3(F)F)CC1 (stereo partly drawn) | inactive
20 | CN(C)c1cc(NC(=O)CNC(C)(C)C)c(O)c2c1C[C@@H]1C[C@H]3[C@H](N(C)C)C(=O)C(C(N)=O)=C(O)[C@@]3(O)C(=O)C1=C2O | inactive
21 | O=C(O)c1ccccc1Nc1cccc(C(F)(F)F)c1 | 6.9 µM (active)
22 | CC(C)(C)COc1ccc(-n2cc(C(=O)O)cn2)cc1C#N | 7.08 µM (active)
23 | O=C(O)[C@@H](c1ccc(OCc2ccc3ccccc3n2)cc1)C1CCCC1 | 8.69 µM (active)
